# CYP2C19 activ: human CYP2C19 activators, primary screen, biochemical, luminescence; recombinant CYP2C19, luciferin-H EGE luminescence; active compounds read high; 0 = fully inhibited enzyme, 1 = untreated enzyme; activation factor at 5 µM; 96,000 tested, under 10 active;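 active means activation factor of at least 2 at 5 µM in the primary screen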
# Target sequence (P33261 whole entry, looked up): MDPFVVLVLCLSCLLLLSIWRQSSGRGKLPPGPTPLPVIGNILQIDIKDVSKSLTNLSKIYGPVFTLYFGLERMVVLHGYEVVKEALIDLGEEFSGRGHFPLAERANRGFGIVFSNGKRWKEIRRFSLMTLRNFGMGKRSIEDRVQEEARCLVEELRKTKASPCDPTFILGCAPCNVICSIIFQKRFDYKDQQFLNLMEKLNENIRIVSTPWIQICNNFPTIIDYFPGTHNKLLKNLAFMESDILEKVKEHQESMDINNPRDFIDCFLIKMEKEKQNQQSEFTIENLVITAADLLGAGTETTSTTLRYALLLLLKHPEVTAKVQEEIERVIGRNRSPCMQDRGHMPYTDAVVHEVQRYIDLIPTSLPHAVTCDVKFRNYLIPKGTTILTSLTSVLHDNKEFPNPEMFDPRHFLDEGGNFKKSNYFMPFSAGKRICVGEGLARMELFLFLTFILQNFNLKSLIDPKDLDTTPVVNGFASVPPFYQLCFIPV
# CYP2C9 inhib: blockers of cytochrome P450 2C9 activity – biochemical, luminescence, ADME assay, primary screen; P11712; CYP2C9 Supersomes, luciferin-H conversion; inhibition, % at 5 µM; 20% of 96,000 active;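 active means blocking of liver enzyme CYP2C9 beyond about 50% at 5 µM, limit read from the data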
# CYP2C9 activ: human CYP2C9 activators, primary screen, biochemical, luminescence; AID 1024, 2008; recombinant CYP2C9, luciferin-H conversion; active compounds read high; factor 1 = untreated enzyme, 0 = blocked; 1.4% of 96,000 active; Cytochrome P450 2C9 (Homo sapiens), P11712; activation factor at 5 µM;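 active means activation factor of 2 or more for CYP2C9 at a 5 µM dose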
# sEH act: soluble epoxide hydrolase activators, primary screen, biochemical, human sEH. 0.04% of 91,000 active. activation, % at 2 µM. purified human sEH enzymatic activity, activator screen. AID 717, 2007; in the data active means activation above about 37%
# sEH inh: soluble epoxide hydrolase inhibitors, primary screen, biochemical, human sEH; 0.34% of 91,000 active; recombinant human sEH enzymatic activity assay; inhibition, % at 2 µM; in the data active means inhibition above about 80%
# CYP2C19 inh: blockers of cytochrome P450 2C19 activity – biochemical, luminescence, ADME assay, primary screen; 21% of 96,000 active; CYP2C19 Supersomes, luciferin-H EGE luminescence, 30 min; inhibition, % at 5 µM; AID 778, 2007; P33261;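 active means CYP2C19 inhibition above a set limit at 5 µM in the primary screen, cut at about 50% in these data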
# Numbers stand for hits; 0 = inactive; - = no result shown. Most compounds without a hit are left out; they make up all but 27% or so of the library.
SMILES,CYP2C19 activ,CYP2C9 inhib,CYP2C9 activ,sEH act,sEH inh,CYP2C19 inh
COc1cc2cc3c(N)c(C(=O)Nc4sc(C)c(C)c4C#N)sc3nc2cc1OC,0,0,0,0,0,0
CC(CCN(C)C)OC(=O)c1ccc(C(C)c2ccccc2)o1 (stereo unspecified),0,0,0,0,0,60.8
CC(C)Cc1nc(SCC(=O)Nc2ccc(S(N)(=O)=O)cc2)n[nH]1,0,0,0,0,0,0
CC(C)(C)n1nnnc1CN1CCC(NC(=O)NC2CCCCC2)CC1,0,0,0,0,96.8,0
COC(=O)c1ccc(NC(=O)COc2ccc(S(=O)(=O)N3CCCCC3)cc2)cc1,0,64,0,0,0,0
Cc1ccc(OCCCN2CCCC2)c(C)c1,0,0,0,0,0,0
Clc1ccccc1CSc1snnc1-c1ccccc1,0,0,0,0,0,0
c1coc(-c2nc(-c3ccncc3)no2)c1,0,0,0,0,0,87
Cc1cc(O)ccc1Nc1nc(-c2sc(N)nc2C)cs1,0,0,0,0,0,0
CCOc1ccc(N=C(NC#N)SCC)cc1,-,-,-,0,0,-
CC(C)(CSc1nncn1N)NS(=O)(=O)c1ccc(Cl)cc1,0,51,0,0,0,95
COCCCNC(=O)CN(Cc1ccc(Cl)cc1)S(C)(=O)=O,0,0,0,0,0,58
Cc1ccc(C(NC(=O)N2CCOCC2)=C(Cl)Cl)cc1F,0,0,0,-,-,0
Cc1ccc(C)n1-c1nccc(-c2cccs2)n1,0,0,0,0,0,0
CCC(=O)Nc1ccc(C(=O)CSc2nc3ccccc3cc2CC)cc1,0,88,0,0,0,0
CCCc1cc(=O)[nH]c(/N=C(/NC(=O)C(C)N2C(=O)c3ccccc3C2=O)Nc2ccccc2)n1 (stereo unspecified),0,62,0,0,0,0
Cc1csc2c(=O)n3c(nc12)CCCCC3,0,0,0,0,0,0
CCCN(CCC)C(=O)CC(c1ccccc1)c1ccc(C)cc1O (stereo unspecified),0,52,0,0,0,0
Cc1cc(NCCCN2CCOCC2)n2nc(C)c(-c3ccccc3)c2n1,0,71.3,0,0,0,0
COC(=O)c1ccc(N2CCOCC2)c(NC(=O)Nc2cccc(OC)c2)c1,0,71,0,-,-,0
COc1ccc(-c2nc(-c3cccs3)c(-c3cccs3)[nH]2)cc1O,0,96,0,-,-,88
CC(C)CN(C(=O)COC(=O)CCc1c[nH]c2ccccc12)C1CCS(=O)(=O)C1 (stereo unspecified),0,0,2.2,0,0,0
c1ccc(-c2nnc(SCc3cn4ccsc4n3)o2)cc1,0,0,0,0,0,69
CCOC(=O)c1ccc(NC(=O)c2ccc3c(c2)OCO3)cc1,0,0,0,0,0,0
Nc1nncn1C(=O)CCCN1C(=O)c2ccccc2C1=O,0,0,0,0,0,0
SMILES,CYP2C19 activ,CYP2C9 inhib,CYP2C9 activ,sEH act,sEH inh,CYP2C19 inh
CCOC(=O)c1ccc(NC(=O)c2cc3ccccc3o2)cc1,0,0,0,-,-,0
Nn1c(SCC(=O)N2CCc3ccccc3C2)nnc1-c1cccs1,0,0,0,0,0,0
COc1cc(C2C(C(C)=O)=C(O)C(=O)N2c2ccc(C)cc2)ccc1O (stereo unspecified),0,0,0,0,0,0
O=C1C2CCCN2C(c2ccc(Cl)cc2)N1c1nccs1 (stereo unspecified),-,-,-,0,0,-
O=C(Cn1c(NCCCO)nc2ccccc21)c1cccc(Br)c1,0,82,0,0,0,76
COc1ccc(/C(O)=C2/C(=O)C(=O)N(CCCN(C)C)C2c2cccnc2)cc1 (stereo unspecified),0,0,0,-,-,0
Cc1ccc(C(c2nnnn2CCC(C)C)N2CCN(C)CC2)cc1 (stereo unspecified),0,0,0,0,0,0
O=c1c2ccc(Cl)cc2[nH]c(=S)n1Cc1cccnc1,0,0,0,0,0,56
CCN(CC)C(=O)CSc1nc2ccccc2c(=O)n1-c1ccccc1OC,0,53,0,0,0,0
COC(=O)c1nn(-c2ccccc2)nc1-c1nn(-c2ccccc2)nc1C(=O)OC,0,86,0,0,0,61
CCC1CCCCN1C(=O)CSc1nnc(-c2ccc(Cl)cc2)o1 (stereo unspecified),0,0,0,0,0,82
O=C(NCc1ccc(OC(F)(F)F)cc1)C1CC(c2ccccc2[N+](=O)[O-])=NO1 (stereo unspecified),0,0,3.1,0,0,0
Cc1ccc(NC(=O)c2cc(-c3cccc(O)c3)on2)cc1C,0,0,2.9,0,0,0
C=CCNC(=O)c1ccc2c(c1)nnn2C,0,0,0,0,0,0
COc1ccc(N=C2SC(C(=O)O)CC(=O)N2Cc2ccc(OC)c(OC)c2)cc1 (stereo unspecified),0,0,0,0,0,0
CC(=O)c1c(C)n(-c2ccccc2)c2ccc(O)cc12,0,0,0,0,0,82
CCCCn1nnnc1SCC(=O)N1CCOCC1,0,0,0,0,0,0
Cc1ccnc(SCC(=O)Nc2c(C)n(C)n(-c3ccccc3)c2=O)n1,0,0,0,0,0,0
CCOc1cc(CNc2ccc3c(c2)CCC3)ccc1O,0,77,0,0,0,91
Cc1ccc2[nH]c(=O)c(C(c3nnnn3CC3CCCO3)N3CCCc4ccccc43)cc2c1 (stereo unspecified),0,60,0,0,0,0
CC(C)(C)OC(=O)N1CC(O)CC1C(=O)OCC(=O)c1ccccc1 (stereo unspecified),-,-,-,0,0,-
Cc1ccc2nc(-c3ccc(O)cc3)c(Nc3ccc4c(c3)OCCO4)n2c1,0,0,0,0,0,0
CC(C)=CCC(C)(C)C1OCCN1C(=O)Nc1ccccc1 (stereo unspecified),0,79.6,0,0,0,99.5
C/C(N)=C(/C#N)C(=O)COC(=O)c1ccncc1,0,0,0,0,0,65
CCOc1c2ccc(C(=O)NCC34CC5CC(CC(C5)C3)C4)cc2nn1CC,0,0,0,0,0,0
COc1ccc(C)cc1S(=O)(=O)N1CCN(S(=O)(=O)c2cc(C)ccc2OC)C(C)C1 (stereo unspecified),0,99,0,0,0,100
COc1ccc(C2=CC(c3ccc(OC)c(OC)c3)n3nnnc3N2)c(OC)c1 (stereo unspecified),0,97,0,0,0,90
CCOc1ccccc1OCCCOc1ccc(C)cc1Br,0,0,0,0,0,0
Clc1ccc(Br)cc1-c1nc(-c2ccncc2)no1,0,50,0,0,0,89

# Source: PubChem (several laboratories)
